{"source": "the supplement of paper PMC13380429", "data": [{"system": "Vero E6 infected with SARS-CoV-2", "assay": "morphology score (similarity to uninfected cells); higher = more like uninfected cells", "conditions": "24 h", "values": [{"compound": "COc1cc(O)c(C(=O)c2ccccc2)cc1S(=O)(=O)O", "note": "[sulisobenzone] (10 µM)", "morphology score": -0.0207}, {"compound": "CCCC1(CCC)CCC2(CCN(CCCN(CC)CC)C2)CC1", "note": "[atiprimod] (0.833333 µM)", "morphology score": 0.283}, {"compound": "Nc1nc(OCc2cc(Br)cs2)c2[nH]cnc2n1", "note": "[lomeguatrib] (10 µM)", "morphology score": 0.19}, {"compound": "N[C@H](C(=O)O)c1ccc(O)c(C(=O)O)c1", "note": "[3-carboxy-4-hydroxyphenylglycine-(S)] (10 µM)", "morphology score": 0.115}, {"compound": "O=Nc1c(-c2c(O)[nH]c3ccccc23)[nH]c2ccccc12", "note": "[indirubin-3-monoxime] (0.833333 µM)", "morphology score": 0.00718}, {"compound": "O=C1Cc2cc(CCN3CCN(c4nsc5ccccc45)CC3)c(Cl)cc2N1", "note": "[ziprasidone] (10 µM)", "morphology score": 0.328}, {"compound": "CCN(CC)CCCCNc1ncc2cc(-c3cc(OC)cc(OC)c3)c(NC(=O)NC(C)(C)C)nc2n1", "note": "(0.833333 µM)", "morphology score": 0.13}, {"compound": "CC(=O)N[C@@H](CS)C(=O)O", "note": "[acetylcysteine] (10 µM)", "morphology score": 0.183}, {"compound": "C[C@@H]1O[C@@H](O[C@H]2[C@H](Oc3cc(O)c(C(=O)CCc4ccc(O)cc4)c(O)c3)O[C@H](CO)[C@@H](O)[C@@H]2O)[C@H](O)[C@H](O)[C@H]1O", "note": "[naringin-dihydrochalcone] (10 µM)", "morphology score": 0.0437}, {"compound": "O=C(OC(C(F)(F)F)C(F)(F)F)N1CCC(C(O)(c2ccc3c(c2)OCO3)c2ccc3c(c2)OCO3)CC1", "note": "(10 µM)", "morphology score": 0.159}, {"compound": "CCOC(=O)[C@H](CCc1ccccc1)N[C@@H](C)C(=O)N1Cc2ccccc2C[C@H]1C(=O)O", "note": "[quinapril] (10 µM)", "morphology score": -0.145}]}]}
